The values below come from PubChem BioAssay.

Assay [1] deals with XIP peptide (Xip251-270) binding. In words: small-molecule binders of XIP peptide, primary screen, biochemical, small-molecule microarray, fluorescence 635/667 nm, 0.1 µg/mL protein (AID 1182). The following applies: fluorescent protein binding, 635 nm, higher = more signal, called active from +8 up or from −8 down.
A further assay has as its system XIP peptide (Xip251-270). As to the kind of experiment: small-molecule binders of XIP peptide, primary screen, biochemical, small-molecule microarray, fluorescence 635/667 nm, 0.5 µg/mL protein (AID 1183). The following applies: small-molecule microarray binding, fluorescence 635 nm; higher = more signal.
Assay [2] can be described thus: Plasmodium falciparum growth inhibition, primary screen, strain 3D7, DAPI fluorescence, 100 nL (AID 1184).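 Further: parasites grown inside human red blood cells in medium with human serum.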 The note with it: P. falciparum 3D7 growth, 3 d, higher = more signal.
Assay [3] has as its target Homeobox protein Hox-A13 (Mus musculus) (UniProt Q62424). As to the kind of experiment: inhibitors of HoxA13-DNA binding, primary screen, biochemical, fluorescence polarization, labeled oligonucleotide (AID 1185). The following applies: 15 min, higher = more signal, called active from +8 up or from −8 down. For orientation: In fluorescence polarisation assays a small probe gives low polarisation when free and higher when bound to something large.

Assay [4] can be described thus: inhibitors of hydroxyurea-induced Chk1 phosphorylation, primary screen, imaging, HeLa, phospho-Chk1 antibody, percent positive cells (AID 1186). The following applies: hydroxyurea-induced phospho-Chk1 immunofluorescence imaging, higher = more signal.
Assay [5] is described as follows: inhibitors of hydroxyurea-induced Chk1 phosphorylation, primary screen, imaging, HeLa, phospho-Chk1 nuclear intensity (AID 1187). The note with it: hydroxyurea-induced phospho-Chk1 immunofluorescence imaging, higher = more signal.

Active and inactive are the calls of the source. Unless noted, how the calls were made is not given here.

Sequence of Homeobox protein Hox-A13 (Mus musculus) (Q62424 whole entry, looked up): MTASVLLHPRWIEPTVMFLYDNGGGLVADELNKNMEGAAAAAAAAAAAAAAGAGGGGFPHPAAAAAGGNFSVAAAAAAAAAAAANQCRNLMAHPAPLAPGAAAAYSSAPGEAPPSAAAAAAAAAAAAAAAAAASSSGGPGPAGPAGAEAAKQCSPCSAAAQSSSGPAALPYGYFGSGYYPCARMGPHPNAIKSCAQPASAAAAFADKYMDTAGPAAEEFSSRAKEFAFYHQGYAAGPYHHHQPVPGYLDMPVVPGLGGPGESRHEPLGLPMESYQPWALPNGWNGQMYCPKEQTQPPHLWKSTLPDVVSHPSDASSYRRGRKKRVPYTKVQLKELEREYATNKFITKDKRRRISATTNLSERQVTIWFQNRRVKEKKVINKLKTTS

With `O=C(NCc1ccc(F)cc1)[C@H]1C[C@H]2C(=O)N3CCC[C@H]3C(=O)N2[C@H]1c1ccc(O)cc1`, the composite z-score in assay [1] is -0.0173 (inactive); in the assay with XIP peptide (Xip251-270), 0.702. Besides, the z-score in assay [2] is -1.21; in assay [3], 1.55 (inactive); in assay [4], -0.717 (inactive); in assay [5], -0.415 (inactive).
Consider `CCOC(=O)C1=CCC(c2cc3ccccc3[nH]2)N(CCN2CC(C(=O)OCC)=CCC2c2cc3ccccc3[nH]2)C1` (stereo unspecified), for which the results for the composite z-score (in assay [1]; in the assay on XIP peptide (Xip251-270)) were 0.401 (inactive) and 0.737, respectively. Further, the z-score in assay [2] is -1.51; in assay [3] it was -3.81 (inactive); in assay [4], -0.852 (inactive); in assay [5], -0.497 (inactive).
With `C=C(CCCC)/C(=C/C[C@H](OC(=O)c1ccncc1)c1ccccc1OCCO)c1cc(C(=O)OC)ccc1OC`, the composite z-score in assay [1] was 0.578 (inactive); with XIP peptide (Xip251-270) it was 0.0792. Moreover, the z-score is -3.07 in assay [2], -4.22 (inactive) in assay [3], -1.15 (inactive) in assay [4] and -0.733 (inactive) in assay [5].
As for `COC(=O)C1=CC(CCCO)=CC(c2cccs2)N(Cc2cc3c(cc2Br)OCO3)C=C1C(=O)OC` (stereo unspecified), the composite z-score is 1.07 (inactive) in assay [1] and 0.763 in the assay with XIP peptide (Xip251-270). Besides, the z-score in assay [2] is -1.26; in assay [3] it was -4.49 (inactive); in assay [4], 0.132 (inactive); in assay [5] it was 0.454 (inactive).
Regarding `N#Cc1ccc(-c2cccc(=O)o2)cc1`, the values for the composite z-score (in assay [1]; with XIP peptide (Xip251-270)) were 0.37 (inactive) and -0.0086, respectively. For the same molecule, the z-score was 0.944 in assay [2], 0.108 (inactive) in assay [3], 0.419 (inactive) in assay [4] and 0.674 (inactive) in assay [5].
As to `CCCCCCc1nc(-c2ccc(-c3ccc(Cl)c(Cl)c3)o2)cc2c1[Si](C(C)C)(C(C)C)OC2`, the composite z-score in assay [1] is 0.108 (inactive); with XIP peptide (Xip251-270) it was -0.0619. Besides, the z-score in assay [2] was -2.22; in assay [3], -3.51 (inactive); in assay [4] it was -0.6 (inactive); in assay [5] it was -0.222 (inactive).
With `CN1C(=O)[C@@H]2[C@@H](CC(COc3ccccc3)=C3[C@@H](CCc4ccccc4)OB(O)C[C@@H]32)C1=O`, the figures for the composite z-score (in assay [1]; in the assay with XIP peptide (Xip251-270)) were 0.106 (inactive) and 0.774, respectively. Moreover, the z-score in assay [2] was 1.52; in assay [3] it was -6.67 (inactive); in assay [4] it was 0.556 (inactive); in assay [5], 0.768 (inactive).
For `COCCCNC(=O)[C@@]1(Sc2ccc(C)cc2)CC(=O)N(Cc2ccccc2C(F)(F)F)[C@@H]1c1ccc(CO)cc1I`, the composite z-score in assay [1] is 0.814 (inactive); in the assay with XIP peptide (Xip251-270) it was -0.251. In addition, the z-score in assay [2] was -0.284; in assay [3], -2.03 (inactive); in assay [4] it was 0.26 (inactive); in assay [5], 0.204 (inactive).
With `C=CCOC(=O)[C@H]1[C@@H]2C(=O)O[C@@H](c3ccccc3)[C@@H](c3ccccc3)N2[C@@H](c2ccc(OCCOC(=O)[C@@H]3C[C@@H]4C(=O)N[C@@H](CCCCNC(C)=O)C(=O)N4[C@@H]3c3cccc(OCCO)c3)cc2)[C@]12C(=O)Nc1ccccc12`, the composite z-score was 0.785 (inactive) in assay [1] and 0.824 with XIP peptide (Xip251-270). The z-score was -1.55 in assay [2], -0.0913 (inactive) in assay [3], 0.321 (inactive) in assay [4] and 0.0173 (inactive) in assay [5].
With `COC(=O)[C@H](Cc1ccccc1)N1CC2=CCCC=C[C@@H]2[C@H]1[C@H](O)Cc1ccccc1`, the composite z-score was 0.444 (inactive) in assay [1] and -0.221 with XIP peptide (Xip251-270). Besides, the z-score is -0.926 in assay [2], -6.25 (inactive) in assay [3], -0.359 (inactive) in assay [4] and -0.685 (inactive) in assay [5].
Regarding `COC(=O)C(CC#Cc1ccc2c(c1)[C@]1(C(=O)N2)[C@H](c2ccccc2OCCO)N2[C@H](c3ccccc3)[C@H](c3ccccc3)OC(=O)[C@H]2[C@@H]1C(=O)N1CCc2cc(OC)c(OC)cc2C1)C(=O)OC`, the composite z-score in assay [1] is -0.19 (inactive); in the assay with XIP peptide (Xip251-270), 0.621. The z-score in assay [2] was -2.19; in assay [3], 3.17 (inactive); in assay [4], -0.0586 (inactive); in assay [5], -0.139 (inactive).
With `COc1ccc(C(=O)Nc2ccc(CN3C(=O)[C@@]4(O[C@@H](CCn5cc(CCO)nn5)[C@H]([Si](C)(C)c5ccc(OC)cc5)[C@H]4C)c4ccccc43)cc2)cc1`, the composite z-score in assay [1] was 1.04 (inactive); in the assay with XIP peptide (Xip251-270), 0.561. Further, the z-score was -2.71 in assay [2], -3.79 (inactive) in assay [3], -0.989 (inactive) in assay [4] and -1.13 (inactive) in assay [5].
On to `COc1ccc(CCNC(=O)[C@@H]2c3ccccc3C(=O)N(Cc3ccccc3OC)[C@H]2c2ccc(CO)cc2)cc1`, for which the composite z-score in assay [1] was 0.675 (inactive); in the assay on XIP peptide (Xip251-270), 0.393. Also, the z-score in assay [2] was -0.996; in assay [3], -4.7 (inactive); in assay [4] it was -0.0274 (inactive); in assay [5], -0.213 (inactive).
On to `C=CC[C@@]1(C(=O)OC)N=C(c2ccc(OCCCO)cc2)O[C@@H]1c1ccccc1N=[N+]=[N-]`, for which the composite z-score is 0.741 (inactive) in assay [1] and 0.852 in the assay with XIP peptide (Xip251-270). Moreover, the z-score was -2.27 in assay [2], -3.81 (inactive) in assay [3], -0.312 (inactive) in assay [4] and 0.0948 (inactive) in assay [5].
With `CC(C)NC(=O)[C@@H]1c2ccccc2C(=O)N(Cc2ccc(OC(F)(F)F)cc2)[C@H]1c1ccc(CO)cc1`, the composite z-score in assay [1] is -0.514 (inactive); in the assay with XIP peptide (Xip251-270) it was 0.72. Besides, the z-score in assay [2] was -1.58; in assay [3] it was -3.72 (inactive); in assay [4], 0.244 (inactive); in assay [5], 0.137 (inactive).
As for `O=C(NC1CC1)[C@@H]1c2ccccc2C(=O)N(CC23CC4CC(CC(C4)C2)C3)[C@H]1c1ccc(CO)cc1`, the results for the composite z-score (in assay [1]; in the assay with XIP peptide (Xip251-270)) were 0.383 (inactive) and 0.686, respectively. For the same molecule, the z-score in assay [2] was -2.22; in assay [3], -5.05 (inactive); in assay [4], -0.0001 (inactive); in assay [5], 0.169 (inactive).
With `O=C(O)[C@H](Cc1ccccc1)n1cc(C2(O)CCCCC2)nn1`, the values for the composite z-score (in assay [1]; with XIP peptide (Xip251-270)) were -0.0467 (inactive) and 0.0248, respectively. The z-score in assay [2] was 0.074; in assay [3], -1.04 (inactive); in assay [4] it was 0.402 (inactive); in assay [5], -0.535 (inactive).
Turning to `CCOC(=O)C[C@H]1[C@H](OC(=O)c2ccccc2-c2ccccc2)[C@@H](NC(=O)c2ccc3ccccc3c2)c2cc(OCCCO)ccc2N1C(=O)Cc1ccc(OC)cc1`, the composite z-score in assay [1] was 0.882 (inactive); in the assay with XIP peptide (Xip251-270) it was -0.47. Besides, the z-score in assay [2] is 0.0063; in assay [3], -2.79 (inactive); in assay [4], -0.242 (inactive); in assay [5], -0.189 (inactive).
Consider `CC(C)NC(=O)[C@@H]1c2ccccc2C(=O)N(Cc2ccccc2C(F)(F)F)[C@H]1c1ccc(CO)cc1`, for which the figures for the composite z-score (in assay [1]; in the assay with XIP peptide (Xip251-270)) were 0.483 (inactive) and 0.78, respectively. For the same molecule, the z-score in assay [2] is -0.276; in assay [3], -3.17 (inactive); in assay [4], 0.41 (inactive); in assay [5], 0.405 (inactive).
`C=C(C)[C@@H]1CC=C(C(O)C2C=CC3C(=O)N(c4ccccc4)C(=O)C3N2Nc2ccc([N+](=O)[O-])cc2)CC1` (stereo partly specified): the composite z-score in assay [1] was 0.26 (inactive); in the assay with XIP peptide (Xip251-270), -0.0122. The z-score in assay [2] was -1.26; in assay [3], -1.49 (inactive); in assay [4] it was 0.248 (inactive); in assay [5], 0.0235 (inactive).
With `COc1ccc(C(=O)Nc2ccc3c(c2)[C@@]2(O[C@H](CCO)[C@@H]([Si](C)(C)c4ccc(OC)cc4)[C@@H]2C)C(=O)N3Cc2ccccc2)cc1`, the composite z-score is 0.396 (inactive) in assay [1] and 0.466 with XIP peptide (Xip251-270). In addition, the z-score in assay [2] was -2.89; in assay [3], -1.54 (inactive); in assay [4] it was 0.0691 (inactive); in assay [5], 0.518 (inactive).
Regarding `C=C(CCCC)C(=O)CC[C@H](OC(=O)c1ccccc1-c1ccccc1C(=O)O)c1ccc(OCCO)cc1`, the composite z-score in assay [1] is 2.21 (inactive); with XIP peptide (Xip251-270) it was 0.546. In addition, the z-score in assay [2] is -3.08; in assay [3] it was -6.36 (inactive); in assay [4] it was 0.0505 (inactive); in assay [5] it was -0.0839 (inactive).
On to `O=C(N1CCOCC1)[C@@]1(Cc2ccccc2)COC(c2ccc(OCCCO)cc2)=N1`, for which the composite z-score in assay [1] was 0.509 (inactive); in the assay with XIP peptide (Xip251-270), 0.52. Further, the z-score in assay [2] was -1.99; in assay [3], -5.19 (inactive); in assay [4], -0.42 (inactive); in assay [5], -0.504 (inactive).
`COc1ccc(NN2C(C(O)c3ccc(I)cc3)C=CC3C(=O)N(C4CCCCC4)C(=O)C32)cc1` (stereo unspecified): the composite z-score is 1.63 (inactive) in assay [1] and 0.618 in the assay on XIP peptide (Xip251-270). Further, the z-score in assay [2] was -0.684; in assay [3], -3.31 (inactive); in assay [4], 0.0831 (inactive); in assay [5], -0.481 (inactive).
On to `CN(C)c1ccc(C(O)C2C=CC3C(=O)N(Cc4ccccc4)C(=O)C3N2n2cnnc2)cc1` (stereo unspecified), for which the figures for the composite z-score (in assay [1]; in the assay with XIP peptide (Xip251-270)) were 3 (inactive) and -0.23, respectively. In addition, the z-score in assay [2] is 0.736; in assay [3] it was -0.863 (inactive); in assay [4], -1.39 (inactive); in assay [5] it was -1.58 (inactive).
As to `COc1ccc([Si](C)(C)[C@H]2[C@H](CCO)O[C@@]3(C(=O)N(Cc4cccc(N5C(=O)c6ccccc6Oc6ccccc65)c4)c4ccccc43)[C@@H]2C)cc1`, the results for the composite z-score (in assay [1]; in the assay on XIP peptide (Xip251-270)) were 0.505 (inactive) and 0.571, respectively. The z-score was -2.82 in assay [2], -0.884 (inactive) in assay [3], -0.432 (inactive) in assay [4] and -0.702 (inactive) in assay [5].
